Compound activity deposited in PubChem by The Scripps Research Institute Molecular Screening Center.
Shown are actives, neighbours in structure and some others; about 4.1% of the full set was active somewhere.
DAX1 inh-1 = inhibits human nuclear receptor DAX1 | HEK293 Gal4-DAX1 luciferase reporter, luminescence | inhibition, % at 6.75 µM | hit rate 0.99% among 340,000 | P51843 | AID 504766;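 active = inhibition above the mean over all tested compounds plus 3 SD, cut at about 4.2% in these data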;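 note: inhibition shows as a rise in luminescence from relieved DAX1 repression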
hgDAF-12 ag = agonists of H. glycines DAF-12 nuclear receptor; hit rate 1.8% among 370,000; HEK293 GAL4-hgDAF12 UAS-luciferase reporter, agonist luminescence; normalized to butyrate control; activation, % at 6.8 µM; AID 687014;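 active = activation above a cutoff set at the mean of all screened compounds plus 3 SD, cut at about 10% in these data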
ssDAF-12 act = S. stercoralis DAF-12 activation, primary screen; hit rate 1% among 370,000; activation, % at 6.8 µM; HEK293 ssDAF-12/GRIP1 lit1-tk-luc reporter, luminescence; % of 3 µM dafachronic acid response;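 active = activation above the mean over all tested compounds plus 3 SD, cut at about 0.9% in these data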
DAX1 inh-2 = inhibitors of DAX1 repression of SF-1 activated StAR promoter; HEK293T StAR-luciferase reporter, SF-1/DAX-1 repression relief; inhibition, % at 6.8 µM; hit rate 1.1% among 370,000; AID 652010;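 active = inhibition above the mean over all tested compounds plus 3 SD, cut at about 3.6% in these data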;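 note: higher inhibition means more luminescence from relief of DAX-1 repression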
hcDAF12 agonist = activates DAF-12 receptor from parasite H. contortus; activation, % at 6.8 µM; HEK293 hcDAF-12 lit1-tk-luc reporter, luminescence; 0% DMSO, 100% Δ7-dafachronic acid; hit rate 1.4% among 370,000; AID 652067;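 active = activation above the mean of all tested compounds plus 3 SD, cut at about 5.5% in these data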
DAX1 inh confirm = confirmation of human DAX1 (NR0B1) inhibitors; shares compounds with DAX1 inh-2; AID 652134; inhibition, % at 6.8 µM; HEK293T StAR-promoter luciferase reporter, SF-1/DAX-1 repression; hit rate 87% among 2,400;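 active = inhibition above the average of every tested compound plus 3 SD, cut at about 3.8% in these data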;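 note: active compounds raise luminescence by relieving repression of the StAR reporter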
Target sequence (P51843 whole entry, looked up): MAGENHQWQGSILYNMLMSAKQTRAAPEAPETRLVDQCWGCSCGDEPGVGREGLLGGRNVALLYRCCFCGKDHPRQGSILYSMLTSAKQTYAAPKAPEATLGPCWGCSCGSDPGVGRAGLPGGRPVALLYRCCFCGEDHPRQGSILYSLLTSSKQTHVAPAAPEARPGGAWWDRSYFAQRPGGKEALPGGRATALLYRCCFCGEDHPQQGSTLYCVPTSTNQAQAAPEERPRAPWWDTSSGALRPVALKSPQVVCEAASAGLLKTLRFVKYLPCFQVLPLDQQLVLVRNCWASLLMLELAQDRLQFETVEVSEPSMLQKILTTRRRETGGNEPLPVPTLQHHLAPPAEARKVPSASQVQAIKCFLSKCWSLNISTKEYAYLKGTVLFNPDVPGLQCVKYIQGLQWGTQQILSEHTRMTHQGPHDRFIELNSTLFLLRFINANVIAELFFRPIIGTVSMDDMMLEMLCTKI
SF1 mutant ctr = nonselective inhibitor or artifact in SF-1 mutant DAX1 counter-screen; shares compounds with DAX1 inh-2; HEK293 StAR-luciferase, SF-1 AF2 mutant, luminescence; inhibition, % at 6.8 µM; hit rate 78% among 2,400;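 active = inhibition above the mean of all tested compounds plus 3 SD, cut at about 3% in these data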
LXR ag = activates human LXR-beta, counter-screen for hcDAF-12 agonists | HEK293 Gal4-LXR tk-luc reporter, luminescence, 24 h; normalized: DMSO 0%, positive control 100% | shares compounds with hcDAF12 agonist | 3,400 tested, under 10 active | activation, % at 6.8 µM;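 active = mean percent activation of the reporter above a cutoff set as the average over tested compounds plus their standard deviation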
hcDAF12 conf = confirmation of H. contortus DAF-12 agonists; shares compounds with hcDAF12 agonist; HEK293 hcDAF-12 lit1-tk-luc reporter, luminescence; % of Δ7-dafachronic acid response; activation, % at 6.8 µM; hit rate 61% among 3,400;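 active = mean activation across triplicate tests above the threshold derived from the earlier primary screen, cut at about 5.5% in these data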
hgDAF12 conf = hgDAF-12 agonism, confirmation assay | shares compounds with hgDAF-12 ag | HEK293 GAL4-hgDAF12 luciferase reporter, agonist mode; percent of butyrate response | activation, % at 6.8 µM | hit rate 80% among 3,300;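 active = mean activation over triplicate wells above the hit cutoff derived from the earlier primary screen, cut at about 11% in these data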
LXRb DAF12 ctr = activates human LXR-beta, counter-screen for DAF-12 agonists; shares compounds with hgDAF-12 ag; activation, % at 6.8 µM; 3,300 tested, under 10 active; HEK293 Gal4-LXR luciferase reporter, 24 h;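 active = mean activation of the triplicate above a set limit carried over from the primary screen, none filed active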
Numbers stand for hits; n = inactive; x = no result shown.

SMILES	DAX1 inh-1	hgDAF-12 ag	ssDAF-12 act	DAX1 inh-2	hcDAF12 agonist	DAX1 inh confirm	SF1 mutant ctr	hgDAF12 conf	LXRb DAF12 ctr	others
O=C(Nc1ccccc1)C1=C[C@@H](c2ccc(Br)cc2)C[C@@H](OCCCCO)O1	n	n	n	n	n	x	x	x	x
O=C(Nc1ccccc1F)NC1CCCCCCC1	n	13	n	4.5	n	7.2	4.1	n	n
Cc1ccnc(NC(=O)COc2ccc3c(c2)CCC3)c1	n	13.9	n	13.8	n	12.2	4.2	12.3	n
C=CCN1C(=O)c2n[nH]c(C(C)C)c2C1c1ccc2c(c1)OCO2 (stereo not drawn)	x	n	n	n	n	x	x	x	x
CN1OC[C@@H]2CN[C@H](c3ccc(-c4cccc(F)c4)cc3)C[C@@H]21	n	13	n	6.2	n	6.3	n	n	n
Cc1nc(Nc2ccc(C(=O)O)cc2)sc1-c1ccccc1	n	16.6	2.6	5.5	10.4	n	n	n	n	LXR ag=n;hcDAF12 conf=7.2
Nc1c(C(=O)Nc2cccc(F)c2)nnn1-c1ccc2c(c1)OCCO2	n	17	n	4.5	7.0	16	5.2	18	n	LXR ag=n;hcDAF12 conf=8.4
O=C(Nc1ccc(NC(=O)c2ccco2)nc1)c1ccco1	n	15	n	5.9	n	10	2.9	13	n
COc1ccccc1-n1cnc2cc(NCc3ccccn3)ccc21	n	n	n	n	n	x	x	x	x
O=C(Nc1ccc2ccccc2c1)c1cccc2ccccc12	n	n	n	n	n	x	x	x	x
CCc1ccc(NC(=O)c2cc(C)on2)cc1	n	13	n	5.8	7.8	11	4.9	13	n	LXR ag=n;hcDAF12 conf=6.8
CCN(CC)c1ccc(N=Nc2nn(C)c(C)c2[N+](=O)[O-])cc1	n	16	1.2	4.7	n	14	5.2	15	n
COc1ccc(-c2ccc(-c3nnn(CC(C)=O)n3)cc2)cc1	n	n	n	n	n	x	x	x	x
COc1ccc2c(c1OC)C(=O)OC2Nc1nc(-c2ccc(-c3ccccc3)cc2)cs1 (stereo not drawn)	n	21.3	0.9	5.1	9.1	10.4	6.5	13.6	n	LXR ag=n;hcDAF12 conf=n
O=c1[nH]c(-c2cccnc2)nc2sc(-c3ccccc3)cc12	n	n	n	n	n	x	x	x	x
Cc1cnc(NC(=O)COc2ccc3c(c2)CCC3)s1	n	25.2	1.3	13.5	6.1	13.8	5.3	24.6	n
CN(C)[C@H]1CCN(c2ccc3c(c2)OCCCN(C2CC2)S3(=O)=O)C1	x	n	n	n	n	x	x	x	x
COc1ccc2oc3cc(NCCN(C)C)ccc3c(=O)c2c1	x	43.0	2.2	16.0	9.2	21.7	13.1	41.6	n	LXR ag=n;hcDAF12 conf=8.4
CCCCCCCCN1C(=O)[C@@H](CC(=O)NCC2CCCCC2)C[C@@]2(C(=O)OC)C1=C[C@H](C(C)(C)C)O[C@@H]2C	x	n	n	n	n	x	x	x	x
C/C(=N\Nc1cccc2cccnc12)c1ccccn1	n	27.5	2.0	6.3	13.8	16.9	7.8	22.5	n	LXR ag=n;hcDAF12 conf=13.3
CCOC(=O)C1=CCN(S(=O)(=O)c2cccc(Cl)c2)C1c1cccc(Br)c1 (stereo not drawn)	x	n	n	n	n	x	x	x	x
Cc1ccc(CNC(=O)OC(C)(C)C)c(/C=C/S(=O)(=O)NCCc2ccccc2)c1	x	n	n	n	n	x	x	x	x
O=C(Nc1nc(-c2ccc(Cl)s2)cs1)c1cccs1	n	n	n	n	n	x	x	x	x
